Source: PubChem BioAssay (SRMLSC)
Autofluor 339 – intrinsic fluorescence of library compounds, ex339/em460 – biochemical, MLSMR library, data from DPM-DC assay, artefact control, profiling panel | compound autofluorescence, ex339/em460 nm, NADH buffer; stronger effect = higher value; 1 = no-compound wells, NADH background | AID 709 | fluorescence fold increase at 10 µM | 65,000 compounds, 5.5% hits;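 active means at 10 µM, mean starting fluorescence two-fold or more over control wells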;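 further: signal is the first read of a kinetic run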
Spn PMK inh – S. pneumoniae PMK inhibition; purified PMK, PK/LDH-coupled NADH absorbance 340 nm; inhibition, % at 10 µM; 65,000 compounds, 0.49% hits; AID 539;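 active means top-ranked compounds by inhibition in the single 10 µM screen, taking a fixed number of the strongest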;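 further: 0% = full reaction with DMSO carrier and 100% = background rate without enzyme reaction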
DPM-DC inhibit – inhibitors of Streptococcus pneumoniae diphosphomevalonate decarboxylase; purified DPM-DC, PK/LDH coupled NADH fluorescence; calls only at 10 µM; 65,000 compounds, 0.49% hits; AID 556;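 active means the 320 compounds with the highest percent inhibition in the single-dose primary screen, excluding strongly autofluorescent ones, cut at about 32% in these data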;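 further: kinetic rate of NADH fluorescence loss reporting ADP formed by the decarboxylase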
MK inhibit – S. pneumoniae mevalonate kinase inhibition. inhibition, % at 10 µM. 65,000 compounds, 0.48% hits. purified MK, PK/LDH-coupled NADH absorbance 340 nm;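 active means ranked among the strongest by inhibition in the single 10 µM screen, a fixed top-ranked set picked for dose follow-up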
A340 absorber – compounds absorbing at 340 nm | 65,000 tested, under 10 active | fold change at 10 µM | compound absorbance at 340 nm, fold over control;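 active means at 10 µM dose, initial 340 nm absorbance at least 2 fold that of control wells; inactive means change under 2 fold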;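 further: initial absorbance extrapolated from kinetic A340 decline of NADH oxidation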
NADH enzymes – inhibition of NAD/NADH coupling enzymes, library profiling; AID 774; coupled PK/LDH NADH assays, four targets; 65,000 compounds, 0.02% hits; IC50, µM (top dose mostly 10 µM), inactives show at the highest dose inhibition;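 active means single-dose screening hits from any of four coupled enzyme assays that gave an IC50 when retested across doses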;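 further: the DPM-DC format reads NADH fluorescence rather than 340 nm absorbance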
* marks the source's active call; other numbers are inactive results; i = inactive; nt = no result given; + = active, no number. Hits are enriched below; roughly 6.8% of the tested compounds scored in any of these assays.

SMILES	Autofluor 339	Spn PMK inh	DPM-DC inhibit	MK inhibit	A340 absorber	NADH enzymes
COc1ccc(N2CC(O)=C(c3nc4ccccc4s3)C2=N)c(OC)c1	1.6	13	i	0	1.1	10%
Cc1cc(=O)oc2cc(OCC(O)CN3CCN(c4ccccc4)CC3)ccc12 (centres undefined)	3.4*	5	i	0	1.1	8%
COc1ccccc1-c1nnc(SCCN2CCOCC2)n1-c1ccc(C)cc1	1.1	0	i	0	1.1	0%
C1=Nc2c(Nc3ccccc3)ncnc2Oc2ccccc21	1	13	i	11	1	8%
Cc1cc(C(=O)NCCCn2ccnc2)sc1-c1ccccc1	1.5	4	i	13	1.1	7%
CCC(=O)Nc1ccc2oc(-c3cccc(C)c3)nc2c1	2.3*	0	nt	0	1.1	0%
Cc1c(NC(=O)CCc2ccc(S(=O)(=O)N3CCOCC3)cc2)c(=O)n(-c2ccccc2)n1C	1	5	i	5	1	3%
COc1ccccc1CNC(=O)c1cnc2ccccn2c1=O	1.7	1	i	7	1.2	8%
c1ccc2c(c1)CCOC2CNCCCN1CCCCC1 (centres undefined)	1.1	11	i	0	1	4%
CN(C)c1oc(-c2ccc(OCc3ccc(Cl)cc3)cc2)nc1C#N	3.3*	1	i	5	1.1	6%
COc1ccc(C(CC(=O)O)NC(=O)OC(C)(C)C)cc1 (centres undefined)	1	0	i	2	1	1%
Cc1nc2c(C(=O)NCc3ccco3)cnn2c(C)c1Cc1ccc(F)cc1Cl	3.1*	7	i	0	1	6%
Cc1cc(C)c2cc(CN(CCO)C(=O)Nc3ccc(F)cc3)c(=O)[nH]c2c1	1.2	6	i	8	1	5%
CC(C)OCCCn1c(=N)c(C(N)=S)cc2c(=O)n3ccccc3nc21	1.9	10	i	0	1.1	7%
CCCc1nnc(NC(=O)CN2CCOCC2)s1	0.75	11	+	8	0.99	17%
CN1CCN(Cc2c(O)ccc3c(-c4ccccc4)cc(=O)oc23)CC1	1.4	4	i	3	1.1	2%
O=C(NCC1CCCO1)c1coc2nc3ccccc3nc12 (centres undefined)	2.5*	14	+	2	1.1	16%
CSc1nc(N)c(C#N)c(-c2ccc(Cl)cc2)c1C#N	1.2	4	i	1	1	4%
Brc1ccc(-c2nc3ccccc3s2)s1	2.2*	8	i	0	1.1	3%
CC1(C)CC(=O)C2=C(C1)N(CCN1CCOCC1)C1=C(C(=O)CC(C)(C)C1)C2c1cccc(F)c1	4.8*	3	nt	2	1	3%
c1ccc2nc(-c3nc4ccccc4[nH]3)ccc2c1	2.3*	0	nt	2	1	3%
Oc1oc(-c2ccco2)nc1C=Nc1cccc(Cl)c1	1	5	i	0	1.1	4%
O=C(c1ccco1)N1CCN(c2ncnc3c(-c4ccccc4)nsc23)CC1	1.4	9	i	7	1	8%
Cc1oc(-c2cc(Cl)ccc2Cl)cc1-c1nn2c(C)nnc2s1	1.1	18	i	0	1	6%
Cc1ccc(-c2cc(-c3ccc(C)o3)nc(N)c2C#N)cc1	3.8*	0	nt	12	1	6%
SMILES	Autofluor 339	Spn PMK inh	DPM-DC inhibit	MK inhibit	A340 absorber	NADH enzymes
CN1CCN(c2nc(-c3ccccc3)c3cc(Cl)ccc3n2)CC1	1.8	1	i	14	0.97	5%
CCN(CC)CCCN1C(=O)C(O)=C(C(C)=O)C1c1ccc(OC)cc1OC (centres undefined)	1	8	i	9	1.1	6%
Cc1nnc(NC(=O)C(C)Oc2ccc3c(C)cc(=O)oc3c2)s1 (centres undefined)	1.5	10	i	1	1.1	6%
Cc1ccc(-c2cc(C(=O)Nc3cc(C)on3)c3ccccc3n2)c(C)c1	1.2	3	i	1	1	1%
COc1ccc(CCNc2oc(COc3ccccc3)nc2C#N)cc1	1.1	0	i	9	1	3%
Cc1sc2nc3n(c(=O)c2c1C)CCCS3	1.1	2	i	2	1.1	2%
O=C(O)c1ccc2cc[nH]c2c1	1.1	10	i	9	1	8%
CCOC(=O)C1C(=O)CC(C)(O)C(C(=O)OCC)C1c1ccco1 (centres undefined)	1.1	6	i	0	1	3%
CCN(CC)c1ccc2cc(NC(=O)CCC(=O)O)c(=O)oc2c1	3*	4	nt	8	0.99	3%
O=C(NCc1ccc2c(c1)OCO2)c1cc(S(=O)(=O)N2CCCCC2)ccc1F	1	12	i	0	1	4%
Cc1ccc2[nH]c3c(N4CCOCC4)ncnc3c2c1	2.5*	0	nt	2	1	2%
CCc1cc(=O)oc2c(C)c(O)c(CN(C)C)cc12	3.9*	0	nt	11	1.1	6%
C=CCn1c(SCc2nc3ccccc3c(=O)[nH]2)nnc1-c1cc2cc(Cl)ccc2o1	2.1*	10	i	10	1.1	11%
Nc1nc2c(c3c1c(=O)oc1ccccc13)CCCCC2	2.2*	12	nt	4	1.1	8%
Cc1nc2ccccc2cc1C(=O)NCc1ccco1	0.99	12	i	0	0.98	3%
O=c1[nH]c2cc(Cl)cc(Cl)c2[nH]c1=O	2.5*	12	i	8	1	13%
COc1ccccc1Oc1c(C)oc2cc(OC(=O)c3ccco3)ccc2c1=O	2.6*	8	i	8	1	12%
N#CC1=C(N)N(c2ccccc2Sc2ccccc2)C(=O)C1	1	8	i	4	0.99	4%
CCCCn1c(SCC(=O)Nc2ccc3c(c2)OCO3)nc2c1c(=O)n(C)c(=O)n2C	1	16	i	6	0.99	7%
O=c1[nH]c(-c2ccncc2)nc2ccccc12	1.2	18	+	21	1.1	24%
CCN(CC)C(=O)C1CCCN(C/C(C)=C/c2ccccc2)C1 (centres undefined)	1.1	26*	i	36	1.1	21%
COC(=O)C1=CN(CCCN2CCCC2=O)C=C(C(=O)OC)C1c1cccs1	4.8*	8	nt	4	1	6%
C=CCNc1oc(-c2ccc(OCC)cc2)nc1C#N	2.3*	0	nt	3	1.1	2%
CCn1c(SCC(=O)N2CCC(C(N)=O)(N3CCCCC3)CC2)nnc1-c1ccccc1	1.1	7	i	9	1	6%
CCC(C)NC(=O)C1=C(C)C(=O)OC12CCC(C)CC2 (centres undefined)	1.1	0	i	12	1	5%
CCOc1ccc2[nH]c(=O)c(CN(CCO)C(=O)c3ccc(F)cc3)cc2c1	3.4*	2	i	17	1.1	15%
